# The source made the active and inactive calls.
# Experiments:
# [1] = compound effects on lung adenocarcinoma cell viability – A549, calcein-AM fluorescence, 48 h, basal, profiling panel (AID 1162); conditions: higher = more signal
# [2] = compound effects on differentiated 3T3-L1 adipocyte viability – cell-based, 3T3-L1 adipocytes, calcein-AM fluorescence, 48 h, basal, profiling panel (AID 1163); conditions: 3T3-L1 adipocytes viability, higher = more signal
# [3] = compound effects on hepatocellular carcinoma cell viability – HepG2, calcein-AM fluorescence, 48 h, basal, profiling panel (AID 1164); conditions: higher = more signal
# [4] = compound effects on multiple myeloma cell viability – MM1S, calcein-AM fluorescence, 48 h, basal, profiling panel (AID 1165); conditions: higher = more signal
# [5] = calcein-AM signal in unstimulated myeloma cells – cell-based, calcein-AM fluorescence, 48 h, PK04 Diversity Set, profiling panel (AID 1166); conditions: RPMI8226 myeloma viability, higher = more signal;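 further: cells grown under basal conditions without added stimulus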
# [6] = JC-1 mitochondrial signal, unstimulated HepG2 cells – cell-based, JC-1 fluorescence, 24 h, 100 nL compound, profiling panel (AID 1167); conditions: HepG2 mitochondrial potential, higher = more signal
# [7] = JC-1 mitochondrial signal, unstimulated adipocytes – cell-based, JC-1 fluorescence, 3T3-L1 adipocytes, 24 h, 100 nL compound, profiling panel (AID 1168); conditions: JC-1 mitochondrial fluorescence, higher = more signal, called active from +8 up or from −8 down
# [8] = JC-1 mitochondrial signal, unstimulated myeloma cells – cell-based, JC-1 fluorescence, RPMI8226, 24 h, 100 nL compound, profiling panel (AID 1169); conditions: JC-1 mitochondrial potential fluorescence, higher = more signal
# [9] = JC-1 mitochondrial signal, unstimulated MM1S myeloma – cell-based, JC-1 fluorescence, 24 h, 100 nL compound, profiling panel (AID 1170); conditions: MM1S mitochondrial potential, higher = more signal
# [10] = resazurin metabolic signal in A549 cells – cell-based, resazurin fluorescence, 24 h, PK04 Diversity Set, profiling panel (AID 1171); conditions: A549 viability, higher = more signal, called active from +8 up or from −8 down
# Further: test concentration not given here.
Compound,z-score [1],z-score [2],z-score [3],z-score [4],z-score [5],z-score [6],z-score [7],z-score [8],z-score [9],z-score [10]
CC(C)NC(=O)[C@@]1(C)c2ccccc2C(=O)N(Cc2ccccc2)[C@H]1c1ccc(CO)cc1,0.389,0.714,1.41,0.579,0.38,2.88,1.49 (inactive),-0.197,1.02,-0.268 (inactive)
O=C1O[C@@H](c2ccccc2)[C@@H](c2ccccc2)N2[C@@H](c3ccc(OCCO)cc3)[C@]3(C(=O)Nc4ccc(C#CC5(O)CCCCCC5)cc43)[C@@H](C(=O)Nc3nc4ccccc4s3)[C@H]12,0.324,1.33,0.667,-1.64,-1.79,-3.13,-0.456 (inactive),-0.805,-0.344,0.524 (inactive)
COC(=O)[C@@]1(Cc2ccc(F)cc2)[C@H]2c3cc(C(=O)N4CCCC4)n(CCc4ccccn4)c3C[C@H]2CN1C(=O)c1ccccc1,0.19,-0.0629,0.278,-0.118,-0.431,1.98,-0.962 (inactive),-0.815,-0.515,0.182 (inactive)
